Out of some 39,000 compounds screened, about 1,500 (3.8%) were called active. The sample as a whole holds a higher share of actives than the screen did.

For the experiment, the system named is HSkMC (human skeletal muscle cells). As to the kind of experiment: cytotoxicity call (relative viability < 0.9). The conditions noted are these: 10 µM.
As to `C/C(=N\N)c1ccc2ccccc2c1`, the cytotoxicity call is “inactive”. To `C[C@@H]1CCCCO[C@@H](CN(C)C(=O)c2ccccc2)[C@@H](C)CN([C@@H](C)CO)C(=O)c2cc(NC(=O)Nc3ccccc3)ccc2O1` belongs “inactive”.

Regarding `C[C@@H]1CCCCO[C@H](CN(C)Cc2ccccc2)[C@H](C)CN([C@@H](C)CO)C(=O)c2cc(NC(=O)c3ccccc3)ccc2O1`, the cytotoxicity call was “inactive”.

With `COc1ccc(NC(=O)Nc2ccc3c(c2)C(=O)N([C@H](C)CO)C[C@@H](C)[C@@H](CN(C)Cc2ccc(Cl)c(Cl)c2)O3)cc1`, the cytotoxicity call was “inactive”.

Regarding `C[C@H](CO)N1C[C@H](C)[C@@H](CN(C)C(=O)NC2CCCCC2)Oc2ccc(NC(=O)CCN3CCOCC3)cc2C1=O`, the cytotoxicity call is “inactive”.

Consider `COc1ccc(S(=O)(=O)Nc2ccc3c(c2)C(=O)N([C@H](C)CO)C[C@H](C)[C@@H](CN(C)Cc2ccc(-c4ccccc4)cc2)O3)cc1`, for which the cytotoxicity call was “inactive”. In the case of `O=C(C1=C[C@H](c2coc3ccccc3c2=O)C[C@H](OCCCCO)O1)N1CCN(Cc2ccc3c(c2)OCO3)CC1` it was “inactive”. To `C[C@H]1CN([C@@H](C)CO)C(=O)c2cccc(NC(=O)Nc3ccc(C(F)(F)F)cc3)c2O[C@@H]1CN(C)Cc1ccc2c(c1)OCO2` belongs “active”. To `C=CC[C@H](CC(=O)N(CCO)Cc1ccccc1)C(=O)N[C@H](COC(=O)[C@H](CC=C)CC(=O)OC(C)(C)C)Cc1c[nH]c2ccccc12` belongs “inactive”.

Regarding `CO[C@@H]1CN(C)C(=O)c2cc(NC(=O)C3CCOCC3)ccc2OC[C@@H](C)N(Cc2cccnc2)C[C@@H]1C`, the cytotoxicity call is “inactive”. As for `C[C@H]1CN([C@@H](C)CO)C(=O)c2cc(NC(=O)Nc3ccc(C(F)(F)F)cc3)ccc2O[C@@H]1CN(C)S(=O)(=O)c1ccc(F)cc1`, the cytotoxicity call is “inactive”. In the case of `CO[C@H]1CN(C)C(=O)c2ccc(NS(=O)(=O)CC(F)(F)F)cc2OC[C@@H](C)N(C(=O)NC(C)C)C[C@@H]1C`, the cytotoxicity call was “inactive”. `C[C@@H]1CN([C@@H](C)CO)C(=O)c2cc(NC(=O)Nc3ccc(C(F)(F)F)cc3)ccc2O[C@H]1CN(C)Cc1ccc(-c2ccccc2)cc1`: the cytotoxicity call is “active”.

Consider `CS(=O)(=O)N1C[C@H]2COC[C@@]2(C(=O)NCc2ccccn2)C1`, for which the cytotoxicity call is “inactive”. For the compound `C[C@@H]1CN([C@H](C)CO)C(=O)Cc2cc(NC(=O)c3ccncc3)ccc2O[C@H]1CN(C)Cc1ccc2c(c1)OCO2`, the cytotoxicity call was “inactive”. In the case of `C[C@H](CO)N1C[C@H](C)[C@H](CN(C)Cc2ccc(Oc3ccccc3)cc2)Oc2ccc(NC(=O)C3CCCCC3)cc2C1=O` it was “inactive”; in that of `C[C@@H]1CN([C@H](C)CO)C(=O)c2cc(NC(=O)Nc3ccc4c(c3)OCO4)ccc2O[C@@H](C)CCCCO[C@H]1CN(C)S(=O)(=O)c1cccs1`, “inactive”; in that of `C[C@@H]1CN([C@H](C)CO)C(=O)c2cccc(NS(=O)(=O)c3ccc(Cl)cc3)c2O[C@@H]1CN(C)Cc1ccc(Oc2ccccc2)cc1`, “inactive”. For the compound `C=CC(=O)N[C@H]1CCCN(CC)C1`, the cytotoxicity call was “inactive”. In the case of `Cc1ccc(S(=O)(=O)N(C)C[C@@H]2Oc3ccc(NC(=O)c4ccncc4)cc3C(=O)N([C@H](C)CO)C[C@H]2C)cc1` it was “inactive”. To `C[C@H]1CN([C@@H](C)CO)C(=O)c2cc(NC(=O)Nc3ccc(C(F)(F)F)cc3)ccc2O[C@H]1CN(C)S(=O)(=O)c1ccc(Cl)cc1` belongs “inactive”; to `C[C@H](CO)N1C[C@H](C)[C@@H](CN(C)C(=O)NC2CCCCC2)Oc2ccc(NC(=O)Nc3cccc4ccccc34)cc2C1=O`, “inactive”. For `Cc1ccc(S(=O)(=O)N(C)C[C@H]2Oc3ncc(Br)cc3C(=O)N([C@H](C)CO)C[C@H]2C)cc1`, the cytotoxicity call is “inactive”.

Take `Cc1noc(C)c1S(=O)(=O)Nc1ccc2c(c1)CC(=O)N([C@H](C)CO)C[C@H](C)[C@@H](CN(C)S(C)(=O)=O)O2`: the cytotoxicity call was “inactive”. Take `C[C@@H]1CN([C@@H](C)CO)C(=O)c2cc(NC(=O)Nc3ccc(C(F)(F)F)cc3)ccc2O[C@@H](C)CCCCO[C@H]1CN(C)C(=O)Cc1ccccc1`: the cytotoxicity call is “active”.

Take `COc1ccc(NC(=O)Nc2ccc3c(c2)C(=O)N([C@H](C)CO)C[C@@H](C)[C@@H](CN(C)CC2CCCCC2)OCCCC[C@@H](C)O3)cc1`: the cytotoxicity call was “active”. In the case of `C[C@@H]1CN([C@@H](C)CO)C(=O)c2cc(NC(=O)Nc3cccc4ccccc34)ccc2O[C@@H](C)CCCCO[C@@H]1CN(C)C(=O)C1CCCCC1` it was “active”.

For `CCCCOc1cc(C(=O)OCCN(CC)CC)ccc1N.Cl`, the cytotoxicity call is “inactive”.

With `CC(C)CC#Cc1ccc2c(c1)O[C@@H](CN(C)S(=O)(=O)c1cccc(F)c1)[C@@H](C)CN([C@@H](C)CO)S2(=O)=O`, the cytotoxicity call was “inactive”. As for `C[C@@H]1CN([C@H](C)CO)C(=O)c2cc(NC(=O)Nc3cccc4ccccc34)ccc2O[C@H]1CN(C)Cc1ccc(C(=O)O)cc1`, the cytotoxicity call is “inactive”. In the case of `C[C@@H]1CN([C@@H](C)CO)C(=O)c2c(c3ccccc3n2C)-c2ccccc2CO[C@H]1CN(C)Cc1cccc(F)c1` it was “inactive”. In the case of `C[C@H](CO)N1C[C@H](C)[C@@H](CN(C)S(=O)(=O)c2ccc3ccccc3c2)OCc2cn(nn2)CCCC1=O` it was “inactive”; in that of `C[C@@H]1CCCCO[C@@H](CN(C)C(=O)Nc2cccc3ccccc23)[C@H](C)CN([C@H](C)CO)C(=O)c2cc(NC(=O)Nc3ccc(C(F)(F)F)cc3)ccc2O1`, “inactive”; in that of `C[C@H](CO)N1C[C@H](C)[C@@H](CN(C)S(C)(=O)=O)Oc2ccc(NC(=O)Nc3ccc(F)cc3)cc2CC1=O`, “inactive”. In the case of `COc1ccc(S(=O)(=O)Nc2ccc3c(c2)C(=O)N([C@H](C)CO)C[C@H](C)[C@@H](CN(C)C(=O)NC2CCCCC2)OCCCC[C@H](C)O3)cc1` it was “inactive”; in that of `COc1ccc(NC(=O)Nc2cccc3c2O[C@@H](CN(C)Cc2ccc(Oc4ccccc4)cc2)[C@@H](C)CN([C@@H](C)CO)C3=O)cc1`, “inactive”. As to `COc1ccc(S(=O)(=O)N(C)C[C@@H]2Oc3ccc(NS(=O)(=O)c4ccc(F)cc4)cc3C(=O)N([C@@H](C)CO)C[C@@H]2C)cc1`, the cytotoxicity call was “inactive”. Regarding `CN1C(=O)c2cc(NS(=O)(=O)c3ccc(F)cc3)ccc2OC[C@@H]2O[C@H](CC(=O)NCC(F)(F)F)CC[C@H]21`, the cytotoxicity call was “inactive”.

On to `C[C@H](CO)N1C[C@H](C)[C@H](CN(C)Cc2ccc(-c3ccccc3)cc2)OCc2ccccc2-c2c(n(C)c3ccccc23)C1=O`, for which the cytotoxicity call is “active”. `C[C@@H]1CN([C@H](C)CO)C(=O)c2cc(NS(=O)(=O)c3ccccc3)ccc2O[C@@H]1CN(C)Cc1ccc(Oc2ccccc2)cc1`: the cytotoxicity call was “active”. To `COc1ccc(C#Cc2cnc3c(c2)C(=O)N([C@@H](C)CO)C[C@H](C)[C@H](CN(C)CC2CCOCC2)O3)cc1` belongs “inactive”. In the case of `C[C@@H]1CN([C@@H](C)CO)S(=O)(=O)c2ccc(-c3cncnc3)cc2O[C@H]1CN(C)C(=O)Cc1ccncc1` it was “inactive”; in that of `C[C@@H]1CCCCO[C@H](CN(C)Cc2ccccc2)[C@@H](C)CN([C@@H](C)CO)C(=O)c2cc(NC(=O)Nc3ccc(C(F)(F)F)cc3)ccc2O1`, “active”; in that of `COc1ccccc1CN(C)C[C@@H]1OCc2ccccc2-c2c(n(C)c3ccccc23)C(=O)N([C@H](C)CO)C[C@@H]1C`, “inactive”. To `CN1CCN(C(=O)[C@@H]2[C@@H](CO)[C@@H]3Cn4c(cccc4=O)[C@H]2N3S(=O)(=O)c2ccccc2F)CC1` belongs “inactive”; to `C[C@H]1CN([C@@H](C)CO)C(=O)c2cc(C#Cc3ccccn3)cnc2O[C@@H]1CN(C)C(=O)c1cnccn1`, “inactive”.

On to `C[C@@H]1CCCCO[C@@H](CN(C)S(=O)(=O)c2ccc(Cl)cc2)[C@H](C)CN([C@@H](C)CO)C(=O)c2cc(NC(=O)Nc3cccc4ccccc34)ccc2O1`, for which the cytotoxicity call is “inactive”.

With `C[C@@H]1CN([C@H](C)CO)C(=O)c2cc(NS(=O)(=O)c3ccc(Cl)cc3)ccc2O[C@@H](C)CCCCO[C@H]1CN(C)Cc1ccc(C(F)(F)F)cc1`, the cytotoxicity call was “active”.
